Data as given in PubChem BioAssay AID652058 (Broad Institute, 2013).
The whole screen tested about 1,200 compounds, of which about 870 (72%) were called active. About 3% were inconclusive and are not listed.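 Rule for the calls: active = every test run fits a falling curve whose half-maximal concentration is at most twice the top valid dose; inconclusive = runs disagree, or flat 30 to 70% inhibition, or poor fit; inactive = every run inactive: flat, rising or weaker potency.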 The set was probably picked from earlier hits. A selection follows. Results with a measured potency or affinity are listed apart.

Test: blockers of HIV-1 ZM109 envelope-driven cell-cell fusion – HeLa effector, CEM target cells, luciferase, cherry-pick, dose response (AID 652058);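 note: 0% = neutral control wells and -100% = maraviroc 300 nM wells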
Settings: HeLa Env/CEM cell fusion, 16-24 h; series mostly up to 35 µM; activity change, negative = inhibition: at the top concentration

Structure (SMILES) | activity change, negative = inhibition
COc1ccc(NC(=O)C2(C)CCN2Cc2ccccc2OC(F)F)cc1OC (stereo unspecified) | -0.246% (inactive)
COc1ccc(OC2C(=O)N(Cc3ccc4c(c3)OCO4)C2c2cccs2)cc1 (stereo unspecified) | -20% (inactive)
CCOC(=O)c1cnc2ccc(OCC)cc2c1NCc1ccccc1OC | 69% [at 16 µM] (inactive)
Cc1cc(C(=O)N2CCC(C(=O)O)CC2)c(C(F)(F)F)o1 | -39.7% (inactive)
CCOc1ccc(OCc2cccc(C(=O)N/N=C/c3cccnc3)c2)cc1 | -7.2% (inactive)
CCCOc1ccc(C(F)(F)F)cc1NC(=O)CCc1c(C)noc1C | -36.3% (inactive)
Cc1ccc(C)c(CNc2ccc(S(=O)(=O)N3CCCCC3)cc2)c1 | -10.3% (inactive)
Cc1ccc(S(=O)(=O)N[C@H]2C=C[C@H](CC(=O)N3CCC(Cc4ccccc4)CC3)O[C@H]2CO)cc1 | 45.1% (inactive)
CCCNC(=O)C[C@H]1C[C@H]2c3cc(NC(=O)CN(C)C)ccc3O[C@H]2[C@@H](CO)O1 | -10.1% (inactive)
CN1CCN(C(=O)C[C@H]2C[C@@H]3c4cc(NS(C)(=O)=O)ccc4O[C@@H]3[C@H](CO)O2)CC1 | -13.8% (inactive)
O=C(Nc1ccc(F)cc1)Nc1ccc2c(c1)[C@H]1C[C@@H](CC(=O)N3CCCCC3)O[C@H](CO)[C@H]1O2 | 58.6% (inactive)
CCCNC(=O)C[C@H]1C[C@H]2c3cc(NC(=O)CN(C)C)ccc3O[C@H]2[C@H](CO)O1 | 0% (inactive)
O=C(C[C@@H]1C[C@H]2c3cc(NC(=O)NC4CCCCC4)ccc3O[C@H]2[C@@H](CO)O1)NCc1ccncc1 | 4.35% (inactive)
O=C(C[C@@H]1C[C@H]2c3cc(NC(=O)Nc4ccc(F)cc4)ccc3O[C@H]2[C@H](CO)O1)NCC1CC1 | 105% (inactive)
O=C1c2cccnc2C(Nc2ccc(S(=O)(=O)N3CCCCC3)cc2)N1Cc1ccccc1 (stereo unspecified) | -24.9% (inactive)
COc1ccc(COC(=O)C2=C(C)NC(=O)NC2c2ccc(OC)cc2)cc1 (stereo unspecified) | -25.8% (inactive)
Cc1cccc(NC(=O)C2CCN(S(=O)(=O)c3ccc4c(c3)OCCCO4)CC2)n1 | -15.6% (inactive)
CCc1ccc(-c2nc(CN3CCC(C(=O)NCCc4ccc(OC)c(OC)c4)CC3)c(C)o2)cc1 | -27.3% (inactive)
O=C(Nc1ccc(N2CCN(C(=O)c3ccccc3)CC2)c(Cl)c1)c1cccnc1 | -32.6% (inactive)

Structure (SMILES) | activity change, negative = inhibition
COc1ccccc1CCNCc1ccc(OC)c(OCc2ccccc2)c1 | -24.2% (inactive)
CCN1C(=O)[C@H]2[C@@H](c3ccc(C(F)(F)F)cc3)N[C@]3(CCCN(Cc4ccccc4)C3=O)[C@H]2C1=O | 94.4% (inactive)
Cc1ccc(-n2nc3c(c2NC(=O)c2ccco2)CS(=O)C3)cc1 (stereo unspecified) | 89.7% (inactive)
FC(F)(F)c1nc(-c2cccs2)ncc1-c1nnnn1-c1ccc(Cl)cc1 | 130% (inactive)
Cc1ccc(S(=O)(=O)Nc2ccc3c(c2)C(=O)N([C@H](C)CO)C[C@@H](C)[C@H](CN(C)S(=O)(=O)c2ccc(F)cc2)O3)cc1 | 13.2% (inactive)
C[C@H](CO)N1C[C@H](C)[C@H](CN(C)S(=O)(=O)c2ccc(F)cc2)Oc2ccc(NS(=O)(=O)c3ccccc3)cc2CC1=O | -27.6% (inactive)
C=CCN1C(=S)CC(c2ccccc2)=Nc2ccccc21 | 30.2% (inactive)
CC1CCCN(C(=O)c2ccc(S(=O)(=O)N3CCC(c4nc5ccccc5s4)CC3)cc2)C1 (stereo unspecified) | -24.4% (inactive)
CS(=O)(=O)Nc1ccc2c(c1)[C@H]1C[C@H](CC(=O)N3CCc4ccccc4C3)O[C@H](CO)[C@H]1O2 | 1.72% (inactive)
CS(=O)(=O)Nc1ccc2c(c1)[C@@H]1C[C@@H](CC(=O)N3CCc4ccccc4C3)O[C@H](CO)[C@@H]1O2 | 2.24% (inactive)
CS(=O)(=O)Nc1ccc2c(c1)[C@H]1C[C@H](CC(=O)NCc3ccc(-c4ccccc4)cc3)O[C@H](CO)[C@H]1O2 | 19.1% (inactive)
CCN(c1nc(N)c(C(=O)N=C(N)N)nc1Cl)C(C)C | -2.13% [at 16 µM] (inactive)
CCN(CC)CCN(C(=O)c1cc(Cl)sc1Cl)c1nc2cc3c(cc2s1)OCO3 | 21.8% (inactive)
CCC(=O)N(C)C(c1ccccc1Cl)c1nnnn1-c1c(C)cccc1C (stereo unspecified) | 35.5% (inactive)
O=C(O)C[C@@H]1C=C[C@H](NC(=O)Nc2ccccc2)[C@H](CO)O1 | 15.4% (inactive)
O=C(O)C[C@@H]1C=C[C@@H](NC(=O)Nc2ccccc2)[C@H](CO)O1 | 80% (inactive)
Cc1nc2ccccc2c2oc(C(=O)NCc3ccc4c(c3)OCO4)cc12 | 115% (inactive)
O=C(Nc1ccc(Cl)cc1)C1CCCN(C2=NS(=O)(=O)c3ccccc32)C1 (stereo unspecified) | -20.3% [at 16 µM] (inactive)
C[C@H]1CN([C@@H](C)CO)C(=O)Cc2cc(NS(=O)(=O)c3ccccc3)ccc2O[C@@H]1CN(C)Cc1ccc(Cl)c(Cl)c1 | -31.9% (inactive)

Structure (SMILES) | activity change, negative = inhibition
COc1cc(-c2c(-c3cc(OC)c(OC)c(OC)c3)noc2C)ccc1F | 138% (inactive)
CC1Cc2cc(-c3csc(NC(=O)Cc4cccs4)n3)ccc2N1S(C)(=O)=O (stereo unspecified) | 102% [at 16 µM] (inactive)
O=C(Nc1nc(COc2ccccc2)cs1)C12CC3CC(CC(C3)C1)C2 | -16.3% (inactive)
COCCCn1c(-c2ccc(S(=O)(=O)N3CCOCC3)cc2)csc1=Nc1ccccc1 | -3.14% (inactive)
COc1ccc(S(=O)(=O)n2ccc(-c3ccc(OCCN(C)c4ccccn4)cc3)n2)cc1 | 7.14% [at 16 µM] (inactive)
COc1ccccc1S(=O)(=O)Cc1ccc(C(=O)N2CCN(c3cccc(Cl)c3)CC2)o1 | 188% [at 16 µM] (inactive)
O=C(c1ccccc1F)N1CCN(Cc2cccc(Cl)c2)CC1 | -9.33% (inactive)
CCOC(=O)C1CCN(C(=O)c2ccc3c(c2)C(=O)N(c2ccccc2C)C3=O)CC1 | 41% (inactive)
COc1ccc(OCC(=O)Nc2ccccc2N2CCCCC2)cc1 | 271% (inactive)
Cc1cc(Cl)ccc1OCC(=O)NNC(=O)C1CSC2(C)CCC(=O)N12 (stereo unspecified) | 14.6% (inactive)
CS(=O)(=O)N1CCN(c2ccccc2NC(=O)C(c2ccccc2)c2ccccc2)CC1 | -0.512% (inactive)
O=C(c1ccc(Cl)s1)N1CCN(c2nc3ccccc3s2)CC1 | -41.6% (inactive)
CCOC(=O)c1cccc(NS(=O)(=O)c2ccc(NC(C)=O)cc2)c1 | 61.5% (inactive)
O=C(Nc1ccc(CN2CCS(=O)(=O)CC2)cc1)c1ccc(C(F)(F)F)cc1 | -27.4% (inactive)
O=C(Nc1cc2c3c(c1)CC(=O)N3CCC2)c1ccc(Cl)cc1 | 162% (inactive)
C=CC[n+]1c(-c2ccc(C)cc2)csc1NNC(=O)Nc1ccccc1 | -55.6% [at 16 µM] (inactive)
Cc1noc(C)c1S(=O)(=O)N(C)C[C@H]1Oc2ccc(NC(=O)Nc3ccccc3)cc2CC(=O)N([C@H](C)CO)C[C@H]1C | 18% (inactive)
N#C/C(=N\Nc1ccc(Cl)cc1)C(=O)c1ccccc1 | 7.69% (inactive)
